Assay results reported in PubChem BioAssay AID1159580 (chemical genetic matrix, 2015).
About 2,000 (36%) of roughly 5,500 compounds were called active. Another 18% or so got no clear call; they are omitted. No stated cut-off is given here; in the data, active means normalized growth mostly below about 0.91 (no sharp cut-off); inconclusive means no clear call, values can overlap the other calls; inactive means mostly above about 0.92. Some of the results follow.

Experiment: chemical genetic growth profiling, strain panel (AID 1159580);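 further: tested at 20 µM; growth read once vehicle control cultures reached saturation at 30 °C; 1 = growth at the plate median or of vehicle wells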
Conditions: S. cerevisiae deletion strains, growth OD
[1] = locus YAL040C, strain CLN3, stronger effect = lower value
[2] = locus YCL061C, strain MRC1 (second series), stronger effect = lower value
[3] = locus YDR363W, strain ESC2, stronger effect = lower value
[4] = locus YER002W, strain NOP16, stronger effect = lower value
[5] = locus YNL175C, strain NOP13, stronger effect = lower value
[6] = locus YNL197C, strain WHI3, stronger effect = lower value
[7] = locus YNL224C, strain SQS1, stronger effect = lower value
[8] = locus YOR083W, strain WHI5 (second series), stronger effect = lower value

Measured: normalized growth

CC(C)C[C@H](N)CSSC[C@@H](N)CC(C)C
inactive: [1] 0.965 | [2] 1.01 | [3] 1 | [4] 1.02 | locus YJR075W, strain HOC1, stronger effect = lower value 1 | locus YMR307W, strain GAS1, stronger effect = lower value 1.01 | locus YNL128W, strain TEP1, stronger effect = lower value 1.01 | [5] 1.01 | [6] 1.01 | [7] 1 | [8] 1.03 | locus YPL241C, strain CIN2, stronger effect = lower value 1.01

c1ccc(-c2nnc(-c3ccccn3)nc2-c2ccccc2)cc1
inactive: locus YBL105C, strain PKC1, stronger effect = lower value 0.945 | locus YBR135W, strain CKS1, stronger effect = lower value 0.937 | locus YBR136W, strain MEC1, stronger effect = lower value 0.904 | locus YBR160W, strain CDC28, stronger effect = lower value 0.944 | locus YDL017W, strain CDC7, stronger effect = lower value 0.946 | locus YDL028C, strain MPS1, stronger effect = lower value 0.896 | locus YDL101C, strain DUN1, stronger effect = lower value 0.957 | locus YDL108W, strain KIN28, stronger effect = lower value 0.917 | locus YDL214C, strain PRR2, stronger effect = lower value 0.814 | locus YDR226W, strain ADK1, stronger effect = lower value 0.924 | locus YDR477W, strain SNF1, stronger effect = lower value 0.748 | locus YER123W, strain YCK3, stronger effect = lower value 0.704 | locus YER133W, strain GLC7, stronger effect = lower value 0.783 | locus YFR003C, strain YPI1, stronger effect = lower value 0.943 | locus YFR019W, strain FAB1, stronger effect = lower value 0.796 | locus YGR040W, strain KSS1, stronger effect = lower value 0.748 | locus YGR052W, strain FMP48, stronger effect = lower value 0.641 | locus YHR082C, strain KSP1, stronger effect = lower value 0.655 | locus YHR205W, strain SCH9, stronger effect = lower value 0.689 | locus YIL147C, strain SLN1, stronger effect = lower value 0.893 | locus YJL128C, strain PBS2, stronger effect = lower value 0.871 | locus YJL157C, strain FAR1, stronger effect = lower value 0.74 | locus YJR066W, strain TOR1 (second series), stronger effect = lower value 0.663 | locus YJR066W, strain TOR1, stronger effect = lower value 0.565 | locus YKL067W, strain YNK1, stronger effect = lower value 0.792 | locus YML070W, strain DAK1, stronger effect = lower value 0.78 | locus YMR001C, strain CDC5, stronger effect = lower value 0.903 | locus YNL006W, strain LST8, stronger effect = lower value 0.932 | locus YNL020C, strain ARK1, stronger effect = lower value 0.746 | locus YNL161W, strain CBK1, stronger effect = lower value 0.938 | locus YNL183C, strain NPR1, stronger effect = lower value 0.655 | locus YNL222W, strain SSU72, stronger effect = lower value 0.914 | locus YOL136C, strain PFK27, stronger effect = lower value 0.861 | locus YOR231W, strain MKK1, stronger effect = lower value 0.631 | locus YOR329C, strain SCD5, stronger effect = lower value 0.921 | locus YPL031C, strain PHO85, stronger effect = lower value 0.774 | locus YPL153C, strain RAD53, stronger effect = lower value 0.695 | locus YPL209C, strain IPL1, stronger effect = lower value 0.931 | locus YPR025C, strain CCL1, stronger effect = lower value 0.927 | locus YPR106W, strain ISR1, stronger effect = lower value 0.919 | locus YPR111W, strain DBF20, stronger effect = lower value 0.885
active: locus YAR019C, strain CDC15, stronger effect = lower value 0.857 | locus YDL132W, strain cdc53, stronger effect = lower value 0.856 | locus YDR052C, strain DBF4, stronger effect = lower value 0.908 | locus YDR054C, strain cdc34, stronger effect = lower value 0.845 | locus YFL009W, strain cdc4, stronger effect = lower value 0.812 | locus YFL029C, strain CAK1, stronger effect = lower value 0.806 | locus YFR028C, strain CDC14, stronger effect = lower value 0.871 | locus YGR092W, strain DBF2, stronger effect = lower value 0.473 | locus YHR030C, strain SLT2, stronger effect = lower value 0.531 | locus YHR079C, strain IRE1, stronger effect = lower value 0.487 | locus YJL095W, strain BCK1, stronger effect = lower value 0.47 | locus YJR016C, strain ILV3, stronger effect = lower value 0.83 | locus YKL048C, strain ELM1, stronger effect = lower value 0.683 | locus YKL101W, strain HSL1, stronger effect = lower value 0.716 | locus YKL193C, strain SDS22, stronger effect = lower value 0.867 | locus YKL203C, strain TOR2, stronger effect = lower value 0.652 | locus YLR113W, strain HOG1, stronger effect = lower value 0.581 | locus YLR133W, strain CKI1, stronger effect = lower value 0.676 | locus YLR403W, strain SFP1, stronger effect = lower value 0.631 | locus YMR205C, strain PFK2 (second series), stronger effect = lower value 0.734 | locus YMR277W, strain FCP1, stronger effect = lower value 0.871 | locus YNL207W, strain RIO2, stronger effect = lower value 0.813 | locus YNL307C, strain MCK1 (second series), stronger effect = lower value 0.623 | locus YOL078W, strain AVO1, stronger effect = lower value 0.859 | locus YOR061W, strain CKA2, stronger effect = lower value 0.662 | locus YOR119C, strain RIO1, stronger effect = lower value 0.57 | locus YPL204W, strain HRR25, stronger effect = lower value 0.661 | locus YPL256C, strain CLN2, stronger effect = lower value 0.545 | strain NNK1, stronger effect = lower value 0.814 | strain TSCII, stronger effect = lower value 0.842

c1ccc(-c2ccccn2)nc1
inactive: [1] 0.974 | [2] 0.975 | [3] 1.02 | [4] 0.966 | locus YGR078C, strain PAC10, stronger effect = lower value 0.977 | locus YMR263W, strain SAP30, stronger effect = lower value 1 | locus YNL153C, strain GIM3, stronger effect = lower value 0.942 | [5] 0.987 | [6] 0.95 | [7] 0.991 | locus YNL322C, strain KRE1, stronger effect = lower value 1.03 | [8] 0.972
